# Assay results from ChEMBL document CHEMBL3988442, “University of Dundee, Small-Polar-MMV Screening Library” (2021).
# In all, about 69,000 compounds went through this assay and about 1,000 (1.4%) showed an effect of 50% or more. This is one part of a sample in which strong results are shown more often than they occur.
# Test system: Leishmania donovani
# Experiment: Leishmania intramacrophage assay
# Format: functional, organism-based
# Design: scale not given: in the data most compounds retested in dose-response had high values
smiles,measurement,setting,value
O=C1Nc2ccccc2CNC12CCN(CC1CCCC1)CC2,Percent Effect,"30.3 µM, […]",-1.284%
CCCN1Cc2ccccc2NC(=O)C12CCNC2 (centres undefined),Percent Effect,"30.3 µM, […]",13.56%
O=C1Nc2ccccc2CC12CCCN2Cc1ccc(F)cc1 (centres undefined),Percent Effect,"30.3 µM, […]",-31.7%
O=C1Nc2ccccc2CN(C/C=C/c2ccccc2)C12CCNC2 (centres undefined),Percent Effect,"30.3 µM, […]",95.58%
O=C1Nc2ccccc2CN(CC2CC2)C12CCNC2 (centres undefined),Percent Effect,"30.3 µM, […]",19.67%
O=C1Nc2ccccc2CN(CC2CCCC2)C12CCNC2 (centres undefined),Percent Effect,"30.3 µM, […]",67.89%
CC(C)NC(=O)Nc1ccc(-c2nc(C(C)C)no2)cc1,Percent Effect,"30.3 µM, […]",-3.03%
Cc1cc(=O)c(C(=O)N2CCCCC2c2ccc(F)cc2)c[nH]1 (centres undefined),Percent Effect,"30.3 µM, […]",7.21%
Cc1nc2[nH]cc(C(=O)N3CCCCC3c3ccc(F)cc3)c(=O)n2n1 (centres undefined),Percent Effect,"30.3 µM, […]",-11.65%
Cc1cc2[nH]cc(C(=O)N3CCCCC3c3ccc(F)cc3)c(=O)n2n1 (centres undefined),Percent Effect,"30.3 µM, […]",54.57%
COc1c(CNCCNC(=O)c2ccco2)c(C)nn1C,Percent Effect,"30 µM, 30.03 µM",1.036%
CCn1nc(C)c2ccn(CC(=O)NCCCOC)c(=O)c21,Percent Effect,"30.3 µM, […]",6.815%
Cc1cc(C(=O)N2CCCC(c3nccn3Cc3cscn3)C2)on1 (centres undefined),Percent Effect,"30.3 µM, […]",7.716%
Cc1nc2ccccn2c1CN1C[C@@H](CN(C)C)[C@@H](CO)C1,Percent Effect,"30.3 µM, […]",28.56%
Cc1nc2ccccn2c1CN1C[C@@H](CN2CCOCC2)[C@@H](CO)C1,Percent Effect,"30.3 µM, […]",60.75%
COc1ccccc1OC1CN(C(=O)Cc2c(C)nc3ccccn23)C1,Percent Effect,"30.3 µM, […]",42.17%
Cc1nc2ccccn2c1CN1C[C@@H](CN(C)CCO)[C@@H](CO)C1,Percent Effect,"30.3 µM, […]",17.46%
Cc1ccccc1OC1CN(Cc2c(C)nc3ccccn23)C1,Percent Effect,"30.3 µM, […]",56.4%
Cc1nc(CN2C[C@@H](CN3CCOCC3)[C@@H](CO)C2)c2ccccn12,Percent Effect,"30.3 µM, […]",-8.953%
CC(C)CCc1nc(CNCC2CN(C)CCO2)cs1 (centres undefined),Percent Effect,30 µM,42.41%
CCN1C(=O)C2(CCOCC2)c2cc(NC(=O)c3cc(C)n[nH]3)ccc21,Percent Effect,"30.3 µM, […]",7.521%
Cc1nonc1CC(=O)N1CCC2(CCCN(C3CCOCC3)C2=O)C1 (centres undefined),Percent Effect,"30.3 µM, […]",40.04%
O=C(c1c[nH]nn1)N1CCCC1C1CCCCC1 (centres undefined),Percent Effect,"30.3 µM, […]",34.69%
Cc1cc(C)n(C2CCN(S(=O)(=O)N3CCOCC3)CC2)n1,Percent Effect,"30.3 µM, […]",-18.5%
CN(C)C(CNC(=O)c1ccc(-n2cnnn2)cc1)c1ccccc1Cl (centres undefined),Percent Effect,"30.3 µM, […]",52.55%
O=C(NCC(O)c1ccccc1Cl)c1cccc(-n2cnnn2)c1 (centres undefined),Percent Effect,"30 µM, 30.03 µM",18.08%
CN(C)C(CNC(=O)c1cccc(-n2cnnn2)c1)c1ccccc1Cl (centres undefined),Percent Effect,"30 µM, 30.03 µM",-12.85%
Cc1ncc(CNCC(C)O)c2cc(C(=O)c3ccc(Br)cc3)oc12.Cl (centres undefined),Percent Effect,"30.3 µM, […]",46.85%
Cc1ncc(CNC(C)(C)CO)c2cc(C(=O)c3ccc(Br)cc3)oc12,Percent Effect,"30.3 µM, […]",44.76%
Cc1ncc(CNCCO)c2cc(C(=O)c3ccc(Br)cc3)oc12.Cl,Percent Effect,"30.3 µM, […]",52.55%
CCn1nc(C)c2ncnc(NCCn3cccn3)c21,Percent Effect,"30.3 µM, […]",-8.829%
N#Cc1ccc(N2CCC3(CC2)COCCN3Cc2cccnc2)cc1.O=C(O)C(F)(F)F,Percent Effect,"30.3 µM, […]",-0.3912%
CC1(C)CC(N2Cc3nc(N)ncc3C2=O)CC(C)(C)N1,Percent Effect,"30 µM, 30.03 µM",0.1811%
CNc1ncc2c(n1)CN(C1CC(C)(C)NC(C)(C)C1)C2=O,Percent Effect,"30.3 µM, […]",57.04%
CNc1ncc2c(n1)CN(C1CCCC1)C2=O,Percent Effect,"30.3 µM, […]",-21.11%
CCc1nsc(NC2CC(=O)N(C3CC3)C2)n1 (centres undefined),Percent Effect,"30.3 µM, […]",25.34%
Cc1ccc(-c2[nH]c3ccccc3c2C(=O)O)c(C)c1,Percent Effect,"30.3 µM, […]",12.49%
COCCN1CCC(CNC(=O)Nc2ccc(-c3ccccc3)cc2)C1 (centres undefined),Percent Effect,"30.3 µM, […]",93.25%
COCCN1CCC(CNC(=O)Nc2ccc(SC(F)(F)F)cc2)C1 (centres undefined),Percent Effect,"30.3 µM, […]",43.78%
COCCN1CCC(CNC(=O)Nc2ccc(F)c(Cl)c2)C1 (centres undefined),Percent Effect,"30.3 µM, […]",9.001%
Cc1cccc(CN2CCC3(CC(C(=O)NCC(C)C)=NO3)C2)c1 (centres undefined),Percent Effect,"30.3 µM, […]",14.53%
CN(Cc1ccccc1)c1ccc(C(F)(F)F)cn1,Percent Effect,"30.3 µM, […]",14.63%
CN(Cc1ccc([S+](C)[O-])cc1)c1ccc(C(F)(F)F)cn1 (centres undefined),Percent Effect,"30.3 µM, […]",54.49%
CN(Cc1ccc([S+](C)[O-])cc1)c1ccc(Br)cn1 (centres undefined),Percent Effect,"30.3 µM, […]",20.24%
Cn1ccnc1CN1CCCN(C(=O)CC(C2CC2)C2CC2)CC1,Percent Effect,30 µM,10.73%
Cn1nc(C(=O)NCc2ccccn2)c2c1CCS(=O)(=O)C2,Percent Effect,"30 µM, 30.03 µM",-1.622%
Cn1nc(C(=O)NCc2cccs2)c2c1CCS(=O)(=O)C2,Percent Effect,"30.3 µM, […]",62.35%
Cc1ncc(CNC(=O)c2nn(C)c3c2CS(=O)(=O)CC3)s1,Percent Effect,"30 µM, 30.03 µM",17.47%
CN1C(=O)CCCC12CCCN(Cc1cccs1)C2.O=C(O)C(F)(F)F (centres undefined),Percent Effect,"30.3 µM, […]",13.27%
OC(COCc1ccccc1F)CN1CCC(Cn2cccn2)CC1 (centres undefined),Percent Effect,"30.3 µM, […]",8.392%
Cc1ccc(CN2C[C@@H]3CN(C(=O)c4cccn4C)C[C@@H]3C2)cc1.O=C(O)C(F)(F)F,Percent Effect,"30.3 µM, […]",-2.2%
Cc1noc(C)c1CNc1c(N2CCCC2)cccc1N1CCCC1,Percent Effect,"30.3 µM, […]",97.2%
Cc1noc(CNc2c(N3CCCC3)cccc2N2CCCC2)n1,Percent Effect,"30.3 µM, […]",45.54%
COc1ccccc1N1CCC(NCc2c(C)noc2C)C1 (centres undefined),Percent Effect,"30.3 µM, […]",7.918%
Cc1cc(CN2CCC(N(C)Cc3noc(C4CC4)n3)C2)on1 (centres undefined),Percent Effect,30 µM,11.66%
O=C(c1ccncc1)N1CCCn2c(CN3CCCCC3)nnc2C1,Percent Effect,"30 µM, 30.03 µM",-1.304%
CN1CC(c2cc(O)nc(NCc3ccccc3Cl)n2)CC1=O (centres undefined),Percent Effect,"30.3 µM, […]",7.659%
CCN1CCCC(O)(c2nc(C)c(CCOc3ccccc3Cl)s2)CC1 (centres undefined),Percent Effect,"30.3 µM, […]",29.58%
Cc1ncc(C(=O)NCCOc2ccccc2F)c(C)n1,Percent Effect,"30.3 µM, […]",48.08%
Cc1nc(C2(O)CCCNCC2)sc1CCOc1ccccc1F.Cl (centres undefined),Percent Effect,"30.3 µM, […]",57.78%
CCN1CCCC(O)(c2nc(C)c(CCOc3ccccc3F)s2)CC1 (centres undefined),Percent Effect,"30.3 µM, […]",7.204%
Cc1nc(C2(O)CCCNCC2)sc1CCOc1ccccc1Cl.Cl (centres undefined),Percent Effect,"30.3 µM, […]",22.61%
CC/N=c1/c(NC(=O)C2CC2)c(O)oc2ccccc12,Percent Effect,"30.3 µM, […]",-64.73%
CNC(=O)C(C)(C)CNC(=O)Nc1ccc(C)cn1,Percent Effect,"30.3 µM, […]",-4.041%
CN1CCC(N2CCC(C(=O)N(C)C)CC2)CC1.O=C(O)C(F)(F)F.O=C(O)C(F)(F)F,Percent Effect,"30.3 µM, […]",15.52%
Cc1cc(C(=O)NCc2ccnc(N3CCN(C)CC3)c2)no1,Percent Effect,30 µM,35.55%
COc1cc(-c2nccn2C(C)CCn2cccn2)cc2c1OCO2 (centres undefined),Percent Effect,"30.3 µM, […]",30.8%
COCCCn1ccnc1-c1cnc(OC)nc1,Percent Effect,"30 µM, 30.03 µM",27.45%
COc1ncc(-c2nccn2C(C)CCn2cccn2)cn1 (centres undefined),Percent Effect,"30.3 µM, […]",51.46%
CCOCCNC(=O)c1cccnc1Sc1cc(OC)ccc1OC,Percent Effect,"30.3 µM, […]",14.43%
Cc1ccc(CNC(=O)CNCC2CCN(CCO)CC2)s1,Percent Effect,"30.3 µM, […]",12.94%
CC(NCC1CCN(CCO)CC1)c1cccc(Cl)c1 (centres undefined),Percent Effect,"30.3 µM, […]",73.65%
CC(NCC1CCN(CCO)CC1)c1cccnc1 (centres undefined),Percent Effect,"30.3 µM, […]",10.64%
CN(CC1CCN(CCO)CC1)CC(O)c1ccc(F)c(F)c1 (centres undefined),Percent Effect,"30.3 µM, […]",32.26%
CC(NC1CCN(CCS(C)(=O)=O)CC1)c1ccc(Cl)cc1 (centres undefined),Percent Effect,"30 µM, 30.03 µM",14.89%
OCCN1CCN(CC(O)c2ccc(C(F)(F)F)cc2)CC1 (centres undefined),Percent Effect,"30.3 µM, […]",28.06%
CC(NCC1CCN(CCO)CC1)c1ccc(Cl)cc1 (centres undefined),Percent Effect,"30.3 µM, […]",77.33%
COC1CCN(CCNC(=O)NC(C)c2cccc(Cl)c2)CC1 (centres undefined),Percent Effect,"30.3 µM, […]",6.711%
CC(NCC1CCN(CCO)CC1)c1ccc(OC(F)(F)F)cc1 (centres undefined),Percent Effect,"30.3 µM, […]",36.61%
CC(NCC1CCN(CCO)CC1)c1ccc(C(F)(F)F)cc1 (centres undefined),Percent Effect,"30.3 µM, […]",77.37%
COc1ccc(CNCC2CCN(CCO)CC2)cc1F,Percent Effect,"30.3 µM, […]",13.13%
CC(NCC1CCN(CCO)CC1)c1ccc(F)c(Cl)c1 (centres undefined),Percent Effect,"30.3 µM, […]",55.27%
O=C(O)C(F)(F)F.O=S(=O)(C1CC1)N1CCOCC2(CCN(c3ccccn3)C2)C1 (centres undefined),Percent Effect,"30 µM, 30.03 µM",-13.08%
CC(C)N(C)Cc1nnn2c1CN(Cc1cccnc1)CCC2.O=C(O)C(F)(F)F.O=C(O)C(F)(F)F.O=C(O)C(F)(F)F,Percent Effect,"30.3 µM, […]",-19.03%
FC(F)(F)c1cc(C2CCNCC2)nc(-c2ccsc2)n1,Percent Effect,"30.3 µM, […]",3.687%
CN(Cc1ccccc1)S(=O)(=O)N1C[C@H](C2CC2)[C@@H](N)C1,Percent Effect,"30.3 µM, […]",11.31%
Cc1nc(CN(C)C2CCN(CCc3cnn(C)c3)C2)no1 (centres undefined),Percent Effect,30 µM,5.885%
CCc1nc(CN(C)C2CCN(CCc3ccncc3)C2)no1 (centres undefined),Percent Effect,"30.3 µM, […]",23.01%
Cc1nc(CN(C)C2CCN(CCc3ccc4c(c3)CCO4)C2)no1 (centres undefined),Percent Effect,30 µM,14.02%
Cc1nc(C)n(CC2CCCN(CCc3ccccc3)C2)n1 (centres undefined),Percent Effect,30 µM,25.36%
Cc1noc(CN(C)CC2CCN(CCO)CC2)n1,Percent Effect,"30.3 µM, […]",19.09%
COc1ccc(CCN2CCCC(Cn3nc(C)nc3C)C2)cc1 (centres undefined),Percent Effect,"30 µM, 30.03 µM",18.76%
O=C(CCOc1ccccc1)NS(=O)(=O)Cc1ccccc1,Percent Effect,"30.3 µM, […]",8.588%
CCO[C@H]1CC[C@H]2[C@H]1OCCN2C(=O)CC1=CCCCC1,Percent Effect,"30.3 µM, […]",2.273%
Cn1cnc(S(=O)(=O)N2CCCC2)c1Cl,Percent Effect,"30 µM, 30.03 µM",14.79%
O=C(NCCc1cccc(F)c1)c1nc2c(s1)CCCN2C(=O)C1CC1,Percent Effect,"30.3 µM, […]",44.4%
CCN(Cc1ccoc1)C(C(N)=O)c1cccc(Br)c1 (centres undefined),Percent Effect,"30.3 µM, […]",23.25%
CN(c1ncc(S(N)(=O)=O)s1)C1CCC1,Percent Effect,"30.3 µM, […]",27.02%
CN(c1ncc(S(N)(=O)=O)s1)C1CCc2ccccc2C1 (centres undefined),Percent Effect,"30.3 µM, […]",53.12%
CN(c1ncc(S(N)(=O)=O)s1)C1CCc2ccccc21 (centres undefined),Percent Effect,"30.3 µM, […]",21.68%
O=C(NC1CCC1)C1=NOC2(CCN(Cc3ccccc3)C2)C1 (centres undefined),Percent Effect,"30.3 µM, […]",18.41%
CNC(=O)CN1CCOCC2(C1)CN(C(=O)CC(C)C)CCO2.O=C(O)C(F)(F)F (centres undefined),Percent Effect,"30.3 µM, […]",52.6%
CCCC(=O)N1CCOC2(COCCN(CC(=O)NC)C2)C1.O=C(O)C(F)(F)F (centres undefined),Percent Effect,"30.3 µM, […]",-9.456%
CNC(=O)CN1CCOCC2(C1)CN(C(=O)C(C)C)CCO2.O=C(O)C(F)(F)F (centres undefined),Percent Effect,"30.3 µM, […]",-36.06%
